From PubChem BioAssay AID720518 (National Center for Advancing Translational Sciences (NCATS), 2013)
Results filed as inconclusive are left out. Activity calls are given as the source filed them. Calls follow the shape of the full dose curve.

Assay: qHTS for Inhibitors of Cell Surface uPA Generation: Wild-type Protective Antigen (WT-PrAg) Counterscreen for Cherry-picked Compounds; as to activity (protection): 0% is about no effect
Settings: cells, WT protective antigen toxicity counterscreen; series mostly up to 115 µM; activity (protection): at the top concentration
Potency is read from the fitted curve at half-maximal effect.

SMILES | activity (protection) | Potency
CN(C)S(=O)(=O)c1ccc(NC(=O)COC(=O)CC2CC3CCC2C3)cc1 (centres undefined) | 0.767% (inactive) | 
O=C1N[C@@H](Cc2c[nH]c3ccccc23)C(=O)N[C@H]1Cc1ccccc1 | 1.55% (inactive) | 
O=C(NNC(=O)C1CC(c2cccs2)=NO1)Nc1ccccc1 (centres undefined) | 0.0009% (inactive) | 
C=CS(=O)(=O)c1ccc(Oc2ccc(S(=O)(=O)C=C)cc2)cc1 |  | 65.6 µM (active)
COc1ccccc1N=Nc1c(C)[nH]n(-c2ccccc2)c1=O | 4.55% (inactive) | 
O=C(NCCCn1ccnc1)C(=O)NCC(c1cccnc1)N1CCN(c2ccc(F)cc2)CC1 (centres undefined) | 0.272% (inactive) | 
COCCN(C(=O)c1ccc(OC2CCN(S(=O)(=O)N(C)C)CC2)cc1)C(C)C | 0.247% (inactive) | 
Cc1ccc(C)c(S(=O)(=O)Nc2ccccc2C(=O)Nc2cc(C)on2)c1 | -1.99% (inactive) | 
CCCOc1ccc(CC2CCC(=O)NC2=O)cc1 (centres undefined) | -1.67% (inactive) | 
Cc1ccc(C)c(N2N=C(C(=O)N(CC(C)C)c3c(N)n(Cc4ccccc4)c(=O)[nH]c3=O)CCC2=O)c1 | -0.644% (inactive) | 
COc1cccc(-n2c(SCC(=O)Nc3cc(C)on3)nc3c([nH]c4ccccc43)c2=O)c1 | 10.9% (inactive) | 
COc1ccc(C(=O)NC(C)c2cnn(-c3ccccn3)c2C)o1 (centres undefined) | -0.938% (inactive) | 
COc1ccccc1NC(=O)COc1ccc(C(=O)NCc2ccccc2)cc1OC | 0.351% (inactive) | 
CC(C)NC(=O)CN1CCC(c2nc3ccccc3[nH]2)CC1 | -0.544% (inactive) | 
COc1ccc(OC)c(N2C(=O)CC(Cc3cc(C)cc(C)c3)C2=O)c1 (centres undefined) | -0.552% (inactive) | 
Fc1ccc(N2CCN(c3nc(CN4CCOCC4)nc4scc(-c5ccccc5)c34)CC2)cc1 | -1.42% (inactive) | 
NC(=O)C1CCN(C(=O)c2cccc3ccccc23)CC1 | 0.996% (inactive) | 
Cc1ccc(NC2CCCN(C(=O)Cc3nonc3C)C2)cc1C (centres undefined) | -0.306% (inactive) | 
CCC(C(=O)NCc1ccc(C)cc1)c1ccccc1 (centres undefined) | 0.409% (inactive) | 
COCCN(CCOC)c1nc(-c2ccc(C)cc2)nc2ccccc12 | -1.39% (inactive) | 

SMILES | activity (protection) | Potency
CN(C)c1ccc(S(=O)(=O)N2CCC(Cc3ccccc3)CC2)cn1 | -0.825% (inactive) | 
COc1ccc(NC(=O)c2cccnc2N2CCOCC2)cc1 | 0.0263% (inactive) | 
Nc1cc(=O)[nH]c(SCC(=O)Nc2cccc([N+](=O)[O-])c2)n1 | -1.09% (inactive) | 
CC1CCCCN1C(=O)CSc1nc2ncccc2[nH]1 (centres undefined) | -1.11% (inactive) | 
CC(=O)Nc1nc2ccccc2[nH]1 | 0.0855% (inactive) | 
COCCN(C(=O)c1ccccc1OC)c1nnc(C)s1 | -1.62% (inactive) | 
COc1ccccc1NC(=O)Cn1ncc2c1-c1ccccc1OC2 | -0.171% (inactive) | 
COc1ccc(NS(=O)(=O)c2c(C)n(C)c(=O)n(C)c2=O)cc1OC | -1.24% (inactive) | 
O=C(O)CC1(CC(=O)NCc2ccc(Cl)cc2)CCCCC1 | -0.619% (inactive) | 
CC1(CC(=O)N/N=C/c2cc(Br)c(O)cc2O)OCCO1 | -2.29% (inactive) | 
CCCN1CCN(C(=O)CCCn2c(C)c3cnn(-c4ccccc4)c(=O)c3c2C)CC1 | -1.21% (inactive) | 
CCC(=O)Nc1nc(-c2cc([N+](=O)[O-])cs2)cs1 | 0.561% (inactive) | 
Cc1ccccc1NC1c2ccccc2C(=O)N1Cc1ccco1 (centres undefined) | -0.797% (inactive) | 
Cc1ccc(C)c(-c2ccc(=O)n(Cc3c(F)cccc3Cl)n2)c1 | -1.81% (inactive) | 
CCOc1ccc(-n2cnc3scc(-c4ccc(OC)c(OC)c4)c3c2=O)cc1 | -2.53% (inactive) | 
C=CCN1C=C2C(=O)C(C)(OC(=O)c3cnc4ccccc4n3)C(=O)C=C2C=C1/C=C/COC (centres undefined) | -0.821% (inactive) | 
Cc1ccc(CN2CCN(Cc3cc4ccccc4o3)CC2CCO)cc1 (centres undefined) | -0.17% (inactive) | 
C[N+]1(CC(O)c2ccccc2)CCCCCC1 (centres undefined) | 0.142% (inactive) | 
Cc1ccc2nc(Nc3ccc(Cl)cc3)c3nncn3c2c1 | 1.05% (inactive) | 
